Consider 93 molecules from PubChem BioAssay AID588726 (The Scripps Research Institute Molecular Screening Center, 2011).

Each structure is given as a SMILES string. Out of some 360,000 compounds screened, about 8,200 (2.3%) were called active. The full list was thinned out, with actives kept by preference. Unmarked numbers belong to inactive results. Rule as the data show it: active = inhibition above about 27%; inactive = the rest.

The experiment deals with Fructose-bisphosphate aldolase (Mycobacterium tuberculosis (strain ATCC 25618 / H37Rv)) (UniProt P9WQA3). Nature of the experiment: M. tuberculosis aldolase activity blockers – biochemical, fluorescence, strain H37Rv, primary screen (AID 588726).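 Also: 0% = vehicle and 100% = reference inhibitor.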 Conditions: purified M. tuberculosis FBA, fluorescence read-out, at 1 µM, hits give high values.
Chain of Fructose-bisphosphate aldolase (Mycobacterium tuberculosis (strain ATCC 25618 / H37Rv)) (P9WQA3 whole entry, looked up): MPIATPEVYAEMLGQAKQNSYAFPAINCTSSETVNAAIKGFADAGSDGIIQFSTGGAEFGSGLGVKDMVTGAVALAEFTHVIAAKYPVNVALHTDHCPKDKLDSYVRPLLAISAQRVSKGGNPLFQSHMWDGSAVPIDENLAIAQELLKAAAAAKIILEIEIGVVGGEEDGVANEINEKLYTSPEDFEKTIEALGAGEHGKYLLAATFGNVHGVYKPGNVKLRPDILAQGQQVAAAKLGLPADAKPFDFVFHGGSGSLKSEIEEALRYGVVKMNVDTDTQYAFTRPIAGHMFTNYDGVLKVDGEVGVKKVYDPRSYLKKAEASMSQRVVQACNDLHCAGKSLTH
In general, inhibition refers to the drop in the measured response relative to a control, in per cent. As for `CCOC(=O)COc1cc(OCC(=O)OCC)c2c(=O)cc(-c3ccccc3)oc2c1`, the inhibition was 39.2% (active). Regarding `CC(=O)Nc1ccc(Oc2ccc3c(c2)C(=O)NC3=O)cc1`, the inhibition is 2.21%. As for `COc1cc(/C=C/C2=CC(C)(C)NC(=S)N2)cc(OC)c1OC`, the inhibition is -5.13%.

For `CCOC(=O)c1[nH]c2ccc(C)cc2c1N=C(C)N(C)C`, the inhibition was 1.43%. Regarding `COCCC(=O)Nc1ccc2c(c1)CN(C(=O)CCOC)CC2`, the inhibition is 2.39%.

Consider `Cc1ccccc1C1CC(c2cccs2)=NN1S(C)(=O)=O` (stereo not drawn), for which the inhibition was -0.14%. In the case of `CCc1nc2c(OCCc3cccc(OC)c3)cccn2c1N(C)C(=O)c1ccc(C)cc1`, the inhibition was 1.14%. On to `Cc1ccc(CCCOC(=O)C[N+]2(C)CCCC2)cc1`, for which the inhibition was 2.21%.

As to `COc1cc(C2OC(c3cc(OC)c(OC)c(OC)c3)C(C)C2C)cc(OC)c1OC` (stereo not drawn), the inhibition was -1.3%. As for `O=C(Nc1ncc2c(n1)-c1ccccc1OC2)c1ccc(Cl)cc1`, the inhibition was 97.1% (active). In the case of `COc1ccc(CCNC(=O)Nc2ccc3c(c2)c(=O)n(C)n3C)cc1OC`, the inhibition was 156% (active).

Take `COc1cccc(NC(=O)c2cc(S(=O)(=O)N3CCc4ccccc43)cn2C)c1`: the inhibition is -0.54%. Regarding `O=C(Oc1ccccc1)Oc1ccc2c(c1)oc(=O)c1ccccc12`, the inhibition was 8.31%.

Consider `CN(C)C(=O)CCC(=O)N1CCCCC1C(=O)Nc1ccc(Oc2ccccc2F)cc1` (stereo not drawn), for which the inhibition was -1.93%.

With `CCOC(=O)/C=C/C(=O)OCC(=O)NC(c1ccccc1)c1ccccc1`, the inhibition is 1.96%. With `N#Cc1nc(COc2ccc(Cl)cc2)oc1N1CCCC1`, the inhibition is -2.71%. The figure for `Cc1ccc(S(=O)(=O)N2CCC(C(=O)OCC(=O)N3CC(=O)Nc4ccccc43)CC2)cc1` is -1.07%; for `COc1ccc(CCNC(=O)c2ccccc2-c2ccccc2C(=O)O)cc1OC` it is 2.28%.

Take `CS(=O)(=O)Nc1ccc(C(=O)N2CCCC2)cc1`: the inhibition is 4.14%. With `Cc1ccc(CCNC(=O)c2ccc3nc4ccccc4c(=O)n3c2)cc1`, the inhibition was 12.9%.

Turning to `O=C(CN1C(=O)NC2(CCCCC2)C1=O)NCCC1=CCCCC1`, the inhibition is 1.11%.

As for `Cc1cccc(NC(=O)c2cc(S(=O)(=O)N3CCC4(CC3)OCCO4)ccc2F)c1`, the inhibition is -0.22%.

For `COC(=O)c1cc(OC)c(OC)cc1NC(=O)C1CCCO1` (stereo not drawn), the inhibition is 15.2%. `Cc1cc(NC(=O)/C=C/C(=O)N(CC(=O)NC2CCCC2)c2ccc(F)cc2)no1`: the inhibition is -1.71%. For `C=CCn1c(CCNC(=O)c2ccccc2F)nnc1SCC(=O)Nc1ccc(OC)cc1`, the inhibition was 43.4% (active). Take `CCC(=O)Nc1ccc2nn(-c3ccc(F)cc3)nc2c1`: the inhibition is 102% (active). For the molecule `CC(=O)Oc1ccc2c(C)c(CC(C)O)c(=O)oc2c1` (stereo not drawn), the inhibition is 797% [above what the read-out allows, likely interference] (active). Take `COc1ccc(-c2csc3ncnc(Oc4ccc5c(C)cc(=O)oc5c4)c23)cc1`: the inhibition was 2.35%. For `COc1ccc(C(=O)OCC(=O)NC(=O)CCSc2ccccc2)cc1`, the inhibition was -0.72%. As to `Fc1ccc(/C=N/n2c(COc3ccccc3)n[nH]c2=S)cc1`, the inhibition was 2.47%. On to `COc1ccc(OC)c(NC(=O)Cn2c(=O)oc3ccccc32)c1`, for which the inhibition is -2.86%.

Turning to `O=C(CSc1nc(-c2ccccc2)cs1)Nc1cccc([N+](=O)[O-])c1`, the inhibition is 0.01%. For the molecule `Cc1ccc(NC(=O)C(CC(=O)O)C2CCCO2)c(C)c1` (stereo not drawn), the inhibition was 2.55%. Take `CC/C(=C\c1ccc(Cl)cc1)c1ccncc1`: the inhibition was -2.63%. Take `COc1ccc(N2C(=O)C3CCCN3C2c2cccs2)cc1` (stereo not drawn): the inhibition was 1.46%.

`COc1ccccc1CN(C)C(=O)c1cc2ccccc2o1`: the inhibition was 2.4%. As for `COc1cccc(-c2sc3ccc(OC)cc3c2-c2ccc(OCCN3CCCCC3)cc2)c1`, the inhibition is 0.81%. As for `COc1ccccc1N(C)S(=O)(=O)c1ccc(C(=O)N2CCC(C(N)=O)CC2)cc1`, the inhibition is 2.31%.

With `COc1ccc(CCNS(=O)(=O)c2ccc(F)cc2)cc1OC`, the inhibition was 0.71%. As to `O=C(N/C(=C\c1ccc([N+](=O)[O-])cc1)C(=O)N1CCOCC1)c1cccc(Br)c1`, the inhibition is -1.01%. For `O=C(CN(C(=O)c1csnn1)c1ccc(Br)cc1)NC1CCCC1`, the inhibition was 2.14%. As for `COc1ccc2nc(Nc3nc4cc5c(cc4s3)OCCO5)sc2c1`, the inhibition was 58.2% (active). Regarding `Cc1ccc(Nc2ccccc2N)cc1`, the inhibition is 8.06%.

With `COc1ccc(OC)c(S(=O)(=O)Nc2ccccc2F)c1`, the inhibition is -2.78%.

On to `CCCNC(=O)c1c(N)n(-c2ccc(S(N)(=O)=O)cc2)c2nc3ccccc3nc12`, for which the inhibition was 102% (active). With `O=c1[nH]cnc(O)c1C(c1ccc(F)cc1)c1c(O)nc[nH]c1=O`, the inhibition was 1.39%. Consider `CC(=O)c1c(OCC(=O)N(C)C2CCCCC2)ccc2c(C)cc(=O)oc12`, for which the inhibition is 9.58%. The figure for `CCCN(CCC)CCCNC(=O)CNC(=O)c1nn(-c2ccc(OC)cc2)c(=O)c2ccccc12` is 1.04%; for `Cc1ccccc1NC(=O)CCNS(=O)(=O)c1ccc2[nH]c(=O)oc2c1` it is -4.94%.

`Cc1ccc(OCC(=O)Nc2ccc3oc(=O)ccc3c2)cc1C`: the inhibition was 1.09%. Consider `Cc1cc(C)c(-c2c(O)c3ccccc3n(C)c2=O)c(C)c1`, for which the inhibition is 62.7% (active). The figure for `COc1ccc(CCNc2ncnc3c2nnn3Cc2ccccc2)cc1` is 0.68%.

In the case of `Cc1ccc(C)c(Cn2cnc3c(oc4ccccc43)c2=O)c1`, the inhibition was -1.54%. In the case of `CCOc1ccc(-c2nnc(-c3ccco3)o2)cc1`, the inhibition was 54% (active). Take `O=C(COc1ccccc1Cl)N1N=C(c2cccs2)CC1c1ccco1` (stereo not drawn): the inhibition was 7.49%. For the molecule `O=C(NCC(c1cccs1)N1CCOCC1)c1cc(-c2ccccn2)nc2ccccc12` (stereo not drawn), the inhibition is 5.77%.

`COc1cccc(C(=O)OCc2cc(=O)oc3c(C)c(C)ccc23)c1OC`: the inhibition is 2.59%.

On to `CC(NC(=O)COc1ccccc1)C(=O)NC1=NCCS1` (stereo not drawn), for which the inhibition is 2.42%. The figure for `Cc1c(CCC(=O)O)c(=O)oc2c(C)c(OCc3ccccc3Cl)ccc12` is 5.47%. For the molecule `COC(=O)c1ccc2nc(-c3cccc(Br)c3)c(Cc3ccc(OC)cc3C)n2c1`, the inhibition is 2.37%.

For the molecule `CC(=O)N1C(=O)/C(=C2\SC(=S)N(NC(=O)c3ccc(O)cc3)C2=O)c2ccccc21`, the inhibition is 31.8% (active).

Turning to `N#Cc1ccccc1S(=O)(=O)N1CCN(Cc2c(O)ccc3ccccc23)CC1`, the inhibition was 2.66%. Turning to `CN(Cc1ccccc1)CC(O)COc1ccc(CNCc2cc3ccccc3s2)cc1` (stereo not drawn), the inhibition was 0.16%. The figure for `COc1ccc2c(c1)c1ncn(Cc3ccccn3)c(=O)c1n2C` is 159% (active). As for `O=C(Nc1cccc2ccccc12)N1CCN(Cc2ccc3c(c2)OCO3)CC1`, the inhibition was 41.2% (active). Turning to `COc1ccc2oc(=O)c(C(=O)N3CCCC3)cc2c1`, the inhibition is 27.7% (active).

On to `O=C(CNS(=O)(=O)c1ccc2ccccc2c1)Nc1ccc(F)c(F)c1F`, for which the inhibition was 1.83%. As for `CCOC(=O)c1ccc(CS(=O)c2ccc(Cl)cc2)o1` (stereo not drawn), the inhibition was -0.81%. `O=C(CCN1C(=O)C2C3CCC(C3)C2C1=O)Nc1ccc(Cl)cc1Cl` (stereo not drawn): the inhibition is 3.23%. The value for `O=[N+]([O-])c1cccc(C=NN=Cc2ccccc2O)c1` was 1.54%. For `COc1ccc(CCNC(=O)Cn2c(=O)n(CC3CCCO3)c(=O)c3ccccc32)cc1OC` (stereo not drawn), the inhibition is 4.02%. For the molecule `Cc1ccc(-n2c(SCC(=O)N3CCC(C(=O)O)CC3)nc3ccccc3c2=O)cc1C`, the inhibition was -6.87%. Take `NC(=O)COc1ccc2c3c(c(=O)oc2c1)CCCCC3`: the inhibition is 114% (active). For `CCCCN(C)CCC(=O)Nc1ccc(Cl)cc1`, the inhibition was 0.51%. As to `O=C(CCN1CCCCC1)Nc1ccc(F)c(F)c1`, the inhibition was -0.67%. The figure for `O=C(CN1CCN(S(=O)(=O)c2ccc(F)cc2)CC1)NC1CC1` is 0.31%.

With `Cc1cc2nc(C(F)(F)F)cc(-c3cccs3)n2n1`, the inhibition is 9.4%. The value for `COC(=O)C1=C(N)Oc2cc(C)[nH]c(=O)c2C1c1ccc(Cl)cc1` (stereo not drawn) was -1.06%; that for `C[C@@H]1CN([C@@H](C)CO)C(=O)CCCn2cc(nn2)CO[C@H]1CN(C)S(=O)(=O)c1ccc(-n2cccn2)cc1` was -4.05%; that for `O=C(COc1cc(Cl)c(Cl)cc1Cl)NC(=O)NC1CCCC1` was 5.04%. As for `FC(F)Oc1ccccc1NC(=S)Nc1cccc(Cl)c1Cl`, the inhibition was -0.26%. As for `Cc1ccccc1NC(=O)NC1(C(=O)N2CCCC2)CCCCC1`, the inhibition was -0.74%. The figure for `CC(=O)c1sc2nc(SCC(=O)N3CCCCC3)[nH]c(=O)c2c1C` is 30.5% (active). The value for `CC(C)c1cc(C(=O)N(C)C2CCCN(Cc3ccccc3F)C2)n(C)n1` (stereo not drawn) was 2.62%.

For `CC(C)NC(=S)Nc1cccc2cnccc12`, the inhibition is -1.91%.

Consider `CCOC(=O)c1cccc(NC(=O)CN2C(=O)C3CC=CCC3C2=O)c1` (stereo not drawn), for which the inhibition was -2.2%. As for `CN(C)S(=O)(=O)c1cccc(NC(=S)N/N=C/C(=O)c2ccccc2)c1`, the inhibition was -3.5%.

Consider `Fc1ccc(N2N=C(c3cccs3)CC2c2ccco2)c(F)c1` (stereo not drawn), for which the inhibition is 102% (active).

With `Cc1ccc(S(=O)(=O)NCC(=O)OCC(=O)N2CCc3ccccc32)cc1`, the inhibition is 0.04%. For the molecule `O=C(CSc1nc2ccccc2c(=O)n1Cc1ccc(F)cc1)NCC1CCCO1` (stereo not drawn), the inhibition was 2.15%. The figure for `CCN1CCN(C(=O)c2ccc(CN(c3ccc(C)c(C)c3)S(C)(=O)=O)cc2)CC1` is -1.53%. For `O=C(OCC(=O)N1CCCCCC1)c1ccc(Br)c(S(=O)(=O)N2CCOCC2)c1`, the inhibition was -1.57%. In the case of `Cc1cc(C)cc(NC(=O)Cn2cnc3c(nnn3Cc3ccc(F)cc3)c2=O)c1`, the inhibition is 1.33%.
